D2 PAM-1 = Beta-Arrestin HTS for Positive Allosteric Modulators of the Human D2 Dopamine Receptor: Potentiators | DiscoveRx D2 beta-arrestin cells, luminescence, 90 min; 100% = 57 uM dopamine signal | potentiation, % (no concentration beside the values) | actives 0.23% (n = 360,000) | AID 624464, 2012; in the data active means potentiation above about 50%; inconclusive means mostly about 30% to 49%
Target sequence (P14416 whole entry, looked up): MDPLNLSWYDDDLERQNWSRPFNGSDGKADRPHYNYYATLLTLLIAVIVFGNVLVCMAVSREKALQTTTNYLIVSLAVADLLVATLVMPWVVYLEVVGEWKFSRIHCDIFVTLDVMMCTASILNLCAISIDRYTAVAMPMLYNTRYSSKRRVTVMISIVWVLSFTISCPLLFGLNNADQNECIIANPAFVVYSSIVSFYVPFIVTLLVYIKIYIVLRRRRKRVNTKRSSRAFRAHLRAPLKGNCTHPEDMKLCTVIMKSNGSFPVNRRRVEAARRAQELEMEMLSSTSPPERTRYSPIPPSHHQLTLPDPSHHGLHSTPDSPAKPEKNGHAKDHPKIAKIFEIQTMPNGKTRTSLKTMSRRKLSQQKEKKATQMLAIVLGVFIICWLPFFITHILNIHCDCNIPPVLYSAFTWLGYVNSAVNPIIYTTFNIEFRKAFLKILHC
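D2 cells co-treated with compound plus 50 nM dopamine (EC20) for 90 min at 37 deg C to detect potentiation. Beta-arrestin recruitment was read as enzyme-fragment luminescence after 1 h at ambient temperature. Full response was set by 57 uM dopamine.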
D2 ag-1 = HTS Assay for Allosteric Agonists of the Human D2 Dopamine Receptor: Primary Screen for Agonists; actives 0.53% (n = 340,000); D(2) dopamine receptor (Homo sapiens), P14416; activation, % at 2 µM; AID 485358, 2010; HEK293 T-REx D2 cells, calcium flux agonist mode;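 active means activation over 3 SD above normal in the single-dose calcium agonist read, cut at about 30% in these data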; further: 0% is about no effect
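Agonism scored from kinetic calcium signal (1 read/sec, 180 s) following compound pin transfer, after a 10 s baseline. Cells: HEK293 Trex line expressing inducible D2 receptor coupled to calcium, dye-loaded after overnight culture at 30 C.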
LDHA inh = qHTS assay for inhibitors of human lactate dehydrogenase; L-lactate dehydrogenase A chain (Homo sapiens), P00338; activity change, % (values are at about 110 or 230 µM); purified LDHA, NADH/diaphorase-resazurin fluorescence; active compounds read low; actives 0.15% (n = 480,000); in the data active means activity change below about -30%; inconclusive means mostly about -25% to -30%;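 further: plate controls were DMSO wells for no effect and wells without enzyme for full effect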
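Human LDH5 at 2 nM final in Tris HCl pH 7.4 with 0.06 mM NADH and 0.2 mM pyruvate, reacted 5 minutes at room temperature. Remaining NADH coupled via diaphorase/resazurin; resorufin fluorescence read at 0 and 20 minutes, normalized to enzyme-free and DMSO wells.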
D2 PAM-2 = HTS Assay for Positive Allosteric Modulators of the Human D2 Dopamine Receptor: Primary Screen for Potentiators; D(2) dopamine receptor (Homo sapiens), P14416; HEK293 T-REx D2, calcium flux, EC20 dopamine potentiation; potentiation, % at 10 µM; actives 0.34% (n = 340,000); AID 485347, 2010;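 active means potentiation over 3 SD above the plate norm, cut at about 30% in these data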; further: 0% is about no effect
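Tetracycline-induced Hek293 Trex D2 cells, force-coupled to calcium, loaded with no-wash calcium dye. Compound added with 180 s kinetic read for agonism, then EC20 dopamine and a further 180 s read for potentiation.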
D2 antag = HTS Assay for Allosteric Antagonists of the Human D2 Dopamine Receptor: Primary Screen for Antagonists. AID 485344, 2010. inhibition, % at 10 µM. actives 2% (n = 340,000). HEK293 TREx D2 cells, calcium flux, dopamine EC80; in the data active means inhibition above about 30%; inactive means below that, where a call was filed; further: 0% is about no effect
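Calcium flux kinetic readout in an inducible HEK293 TREx D2 line plated overnight at 30 C. After 180 s compound exposure, an EC80 dopamine challenge follows with another 180 s kinetic read to detect antagonism.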
D2 ag-2 = Beta-Arrestin HTS for Positive Allosteric Modulators of the Human D2 Dopamine Receptor: Agonists; D(2) dopamine receptor (Homo sapiens), P14416; DiscoveRx PathHunter D2 beta-arrestin, luminescence, 90 min; 100% = 57 uM dopamine signal; activation, % (concentration not given with the values); actives 0.084% (n = 360,000); AID 624465, 2012; in the data active means activation above about 40%; inconclusive means between about 15% and that limit
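Agonist mode: compounds alone added to overnight-plated D2 PathHunter cells for 90 min at 37 C, with 57 uM final dopamine (EC100) defining full response. Beta-arrestin recruitment detected by chemiluminescent reagent, read after 1 h at ambient temperature.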
* hit, by the source's call. Most compounds without a hit are left out; they make up all but 2.1% or so of the library.

Screening CCc1cc2c(SCC(=O)c3ccccc3)ncnc2s1 returned D2 PAM-1 18, D2 ag-1 -1, LDHA inh -9, D2 PAM-2 1, D2 antag 14 and D2 ag-2 -3.
Cc1cccc(NC(=O)CCN2CCN(Cc3cccc4ccccc34)CC2)c1 was read as LDHA inh 7.
CCN(CC)c1ccc(C(=O)NNC(=S)NCCOC)cc1 was read as LDHA inh -14.
Cc1ccn2c(NC3CCCCC3)c(C(C)C)nc2c1 was read as D2 PAM-1 -3, D2 ag-1 0, LDHA inh -3, D2 PAM-2 6, D2 antag 1 and D2 ag-2 0.
`CC(Cc1ccco1)NC(=O)c1ccc(C(F)(F)F)cc1` (stereo not drawn) gave D2 PAM-1 -14, D2 ag-1 -1, LDHA inh 1, D2 PAM-2 -12, D2 antag 32* and D2 ag-2 -3.
`c1ccc2cc(-c3ccn[nH]3)ccc2c1` gave LDHA inh 2.
Screening CCC(C)(C)n1nnnc1C(c1ccccn1)N1CCCCC1 (stereo not drawn) returned D2 PAM-1 -7, D2 ag-1 0, LDHA inh -8, D2 PAM-2 -6, D2 antag 52* and D2 ag-2 0.
Screening Clc1ccc(C2C=C(c3ccccc3)Nc3nnnn32)c(Cl)c1 (stereo not drawn) returned LDHA inh -6.
O=C(NCc1cccnc1)c1ccc(-c2cc(Cl)ccc2Cl)o1 was read as D2 PAM-1 -6, D2 ag-1 -1, LDHA inh 2, D2 PAM-2 -20, D2 antag 50* and D2 ag-2 -6.
For CCC1CCCN1Cn1cnc2c([nH]c3ccc(OC)cc32)c1=O (stereo not drawn) the results were D2 PAM-1 -21, D2 ag-1 -1, LDHA inh -5, D2 PAM-2 35*, D2 antag -15 and D2 ag-2 2.
`CCc1ccc(NC(=O)c2cc(-c3ccco3)on2)cc1` gave D2 PAM-1 -4, D2 ag-1 0, LDHA inh -7, D2 PAM-2 53*, D2 antag -16 and D2 ag-2 -1.
Screening COc1ccc(NS(=O)(=O)c2c(C)cc(C)cc2C)cc1 returned D2 PAM-1 11, D2 ag-1 1, LDHA inh -3, D2 PAM-2 -5, D2 antag 34* and D2 ag-2 -1.
`COc1cc(C)nc(SCC(N)=O)n1` gave D2 PAM-1 16, D2 ag-1 3, LDHA inh -7, D2 antag 33* and D2 ag-2 -2.
Screening Cc1sc2nc3ccc(N4CCCCC4)nn3c(=O)c2c1C returned D2 PAM-1 -2, D2 ag-1 1, LDHA inh 5, D2 PAM-2 -9, D2 antag 37* and D2 ag-2 -12.
COc1ccc(N(CC(=O)Nc2ccc(C)c(C)c2)S(=O)(=O)c2c(C)nn(C)c2C)cc1 was read as LDHA inh -7.
`CC1=C(C(=O)OCc2ccccc2)C(c2cccc([N+](=O)[O-])c2)NC(=O)N1` (stereo not drawn) gave D2 PAM-1 59*, D2 ag-1 1, LDHA inh -3, D2 PAM-2 4, D2 antag 2 and D2 ag-2 4.
O=C(c1ccco1)N1CCN(C(=O)C2CCN(S(=O)(=O)c3cnc[nH]3)CC2)CC1 was read as D2 PAM-1 -19, D2 ag-1 1, LDHA inh -3, D2 PAM-2 13, D2 antag 52* and D2 ag-2 -2.
Screening COc1ccc(CC(=O)Nc2nonc2-c2ccc(Br)cc2)cc1 returned LDHA inh 4.
For CCn1ncc(C2=NOC(C(=O)NCc3ccc(OC)cc3)C2)c1C (stereo not drawn) the results were D2 PAM-1 -7, D2 ag-1 31*, LDHA inh -3, D2 PAM-2 -17, D2 antag 6 and D2 ag-2 2.
COc1cc(N=c2ssnc2Cl)cc(OC)c1 was read as D2 PAM-1 -12, D2 ag-1 -2, LDHA inh -1, D2 PAM-2 35*, D2 antag 10 and D2 ag-2 -8.
For CCN(C1CCCCC1)S(=O)(=O)c1ccc(S(=O)(=O)NCc2ccncc2)cc1 the results were D2 PAM-1 -3, LDHA inh 5 and D2 ag-2 7.
For CC(C)(O)C#Cc1ccc(CN2CCN(C3CCCCC3)C(CCO)C2)cc1 (stereo not drawn) the results were D2 PAM-1 -2, D2 ag-1 0, LDHA inh 2, D2 PAM-2 0, D2 antag 6 and D2 ag-2 2.
Cc1nn(C)c(C)c1N1C(=O)c2cccc3c(N)ccc(c23)C1=O was read as D2 PAM-1 -4, D2 ag-1 115*, LDHA inh 3, D2 PAM-2 2, D2 antag 26 and D2 ag-2 -1.
For N#CCSc1ccccc1C(=O)Nc1ccc2c(c1)CCC2 the results were LDHA inh -5.
N#Cc1c2c(c3nncn3c1NCc1ccncc1)CN(Cc1ccccc1)CC2 was read as LDHA inh 11.
Cc1ccc(CS(=O)CCC(=O)Nc2ccccc2)cc1 (stereo not drawn) was read as LDHA inh 1.
Screening Cn1nnnc1Sc1ncnc2scc(-c3ccc(-c4ccccc4)cc3)c12 returned LDHA inh 0.
For Cc1cc(OCC(=O)Nc2sc3c(c2C#N)CC(C)(C)NC3(C)C)c(C(C)C)cc1Cl the results were D2 PAM-1 -2, D2 ag-1 0, LDHA inh -5, D2 PAM-2 7, D2 antag 34* and D2 ag-2 3.
Screening CCc1ccc(NC(=O)CS(=O)CC(=O)Nc2ccc(-n3cnnn3)c(C)c2)cc1 (stereo not drawn) returned D2 PAM-1 -3, D2 ag-1 -1, LDHA inh -32*, D2 PAM-2 14, D2 antag -17 and D2 ag-2 0.
